Our source for the PBM binding z-score values is the supplement of paper PMC6555819.

The test system of the assay is LXRb homodimer (NR concentration 270 nM). The assay can be described thus: PBM binding z-score (relative to random genomic background probes); higher = stronger binding; sequences stand for … in GC…GCGATTGACAGCGTAGAATGAAGG
The gist of the method: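 Each nuclear receptor dimer, without ligand, was incubated for 1 h on custom Agilent 4×180K protein-binding microarrays. Binding was detected with antibodies against each partner (one per run), and scanned fluorescence was regression-normalized. The binding z-scores are referenced to random human genomic background probes.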
As to CTACCAAGGTGGACAAGGTCGTTGATTACTATTC, the PBM binding z-score was -0.653.

With AGAGTGAGGTTAAGATCAGGGAAACAGAATACAT, the PBM binding z-score came out at 1.09. The same measure for CCAGACAGGTGAAAGGGAACTCAGTCTGGTACGC: -0.681; for CGAACTAGGTCATGGACAGTGAATCTCCGCACGC: -0.358; for CGACCTAGGTCATCCAGGACAGTGAATACATTGA: 0.0681. As for TAGCCTAGGTCATGCGGGCCACTATAGTGTCGGC, the figure is -0.164. As to ACTAGCAGGCCCAGTTTGGGTCACTCAAACAAAG, the PBM binding z-score was -0.861. The same measure for TAGCCTAGGTCATTCAGGTGCCAGTATAGAAAGC: 0.913; for ATCCCTAGGTAAAGATAGTTCAGTGAATGCAAAT: 0.0793; for CAAACTAGGGCACCGGAAGGTCAAAGTCCGCATG: -0.115. As for CCCCGGAGGACAACAGGAGGTCAGAGCTGCCAGA, the PBM binding z-score was -0.479.

With CAAACTAGGTCAAGAGGGCAAAGTCCGCTTCCCG, the PBM binding z-score was determined as 0.164. As for ATCCAAAGGTCGACGAGGTGAGTATACACCGTTT, the figure is 0.235; as for TATACAGGGTCAAACGCCAGAGTACGAATGTCGA, 3.15. ACTAGCAGGCCAAGTCTGGGTCACTCAAACAAAG: the PBM binding z-score is -1.12. Take GCAGACAGGTGAAACGCAGGTGACTCAGGGTGGC: the PBM binding z-score is -1.12. As for ATCTGTAGGTAACCAAGTTCAGTGAATGCCGAAC, the figure is 0.153. With CTTACTGGGCCATTCAGAGGTCATTGATCATATG, the PBM binding z-score was determined as 0.985. For ATACCAAGGTGATCGTGAGGTCGTTCATACTAAC, the PBM binding z-score was 0.148. Take TAGCCTAGGTCATTCAGTGGCCAGTATAGAAAGC: the PBM binding z-score worked out at 0.554. AGTCAAAGTTCCCTAGGTAACGTAAGATTCAGCT came in with a PBM binding z-score of -0.222. As for TCTTGTAGATCAAGCAGGTGAAGAAAGCCTGAGT, the figure is -0.467. The same measure for CCTAGTTGGTCAAAGTCACACACGCTATAGGTAC: 0.603.

CCTAGTTGGTCGAGGTCACACACGCTATAGGTAC had a PBM binding z-score of 0.632.

Sequence GATACAGGGTCAAGGCCAGAGTTCGCGTATTGAT displayed a PBM binding z-score of -0.198.

As to CCAACTAGGTCAAGGACAGTGAATCTCCGCACGC, the PBM binding z-score was 0.422. Sequence TCTTGTAGATCAGCATGTTAAGAAAGCTGGCCAA registered a PBM binding z-score of -0.503.

ACTTACGGGTCAACGAGGTTATAGCGCGCGTATA yielded a PBM binding z-score of 0.647. For CGTCCAAGGTCAAAGATCAGTGAAGAGATGACGG, the PBM binding z-score is 1.25.

CCTTACGGGTCGAGGTTATAGCACGGGTGGTACG: the PBM binding z-score was -0.417. On to GCTGACAGGTGAAACGCAGGTAACTCAGGGTGGC, for which the PBM binding z-score was -0.869. As for CCTACTGGTCCACGAAAGGTCATTGATTCAGTGA, the figure is 1.21; as for CCAACTGGGGCAAGGTTACCATAACGCACAGCCA, -0.862; as for GCTGCTAGGTCAGGTTGGTCACCTAACGGGTACG, -0.281.

As to CCGACTGGGGCAAAGGGTACCATACTCAGTACGA, the PBM binding z-score was -1.06. ATCTCTAGGTAAGACTAAGTTCAGTGAAGAACGC: the PBM binding z-score was determined as 0.815. The same measure for TCTATTAGTTTATTAGGGCAACCGAAACAGCGGA: 2.21. As for CCTTACGGGCCACTCCAGGTTATAGCATCGGAGT, the figure is -0.752; as for TCTTGTAGATCAAGCACGTTAAGAAAGCCTGAGT, -0.495.
